Calls of active or inactive are those of the source. The calls were made as follows: active = hit-call score of the fitted dose curve at least 0.9, where 1 is the maximum; inactive = score below 0.9.
Key:
[1] = ATG_E_Box_CIS: Attagene CIS-FACTORIAL HepG2 Assay for human Enhancer Box (E-box) (AID 2282936); settings: HepG2 E-box cis-reporter transcription, actives raise or lower the signal
Summary of the method: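 In this cell-based setup, HepG2 cells bearing transfected promoter-driven reporter units were exposed to chemicals for 24 h; reporter transcripts were amplified, 6-FAM-labelled, cut with HpaI and sized by capillary electrophoresis.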

[2] = ATG_M_61_CIS: Attagene CIS-FACTORIAL HepG2 Assay for M61 Transcription Factor (Internal Marker) (AID 2282937); settings: HepG2 Attagene CIS-FACTORIAL M61 internal marker reporter; actives raise or lower the signal
Summary of the method: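 Using transiently transfected HepG2 liver cells, reporter transcript levels were assessed 24 h post-dosing by RT-PCR and capillary electrophoresis. Changes in either direction were fitted relative to DMSO controls.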

[3] = ATG_EGR_CIS: Attagene CIS-FACTORIAL HepG2 Assay for human Early Growth Response 1 (EGR1) (AID 2282938); settings: HepG2 Attagene CIS-FACTORIAL EGR reporter mRNA; actives raise or lower the signal
Summary of the method: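 Fluorescent capillary-electrophoresis signal of reporter cDNA fragments serves as read-out. HepG2 cells bear transiently transfected cis-promoter reporter units and are exposed 24 h; gain- or loss-of-signal is fitted against DMSO.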

[4] = ATG_M_19_CIS: Attagene CIS-FACTORIAL HepG2 Assay for M19 Transcription Factor (Internal Marker) (AID 2282939); settings: HepG2 Attagene CIS-FACTORIAL M19 internal marker reporter; actives raise or lower the signal
Summary of the method: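 Transfect HepG2 with MRTU reporter library → dose chemical, 24 h → isolate total RNA, reverse-transcribe with oligo(dT) → PCR, 6-FAM label, HpaI cut (2 h, 37 C) → capillary electrophoresis. Bidirectional fit vs DMSO.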

[5] = ATG_ERE_CIS: Attagene CIS-FACTORIAL HepG2 Assay for Estrogen Response Element (ERE) (AID 2282940); settings: HepG2 ERE cis-reporter, Attagene RNA transcript; actives raise or lower the signal
Summary of the method: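 Transient MRTU transfection of human HepG2; cis-element promoters; 24 h dosing; total RNA → RT (oligo dT) → PCR → 6-FAM primer extension → HpaI digest → CE fluorescence. Bidirectional fit, DMSO baseline.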

[6] = ATG_Ets_CIS: Attagene CIS-FACTORIAL HepG2 Assay for human Erythroblast Transformation Specific (ETS) (AID 2282941); settings: HepG2 ETS cis-reporter transcription, actives raise or lower the signal
Summary of the method: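 Cis-regulated reporter mRNA induction in HepG2 (transient transfection), 24 h exposure, RT-PCR plus capillary electrophoresis detection; DMSO serves as negative control and baseline.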

[7] = molecular target: Hepatocyte nuclear factor 3-beta (Homo sapiens) (UniProt Q9Y261); experiment: ATG_FoxA2_CIS: Attagene CIS-FACTORIAL HepG2 Assay for human Forkhead box A2 (FOXA2) (AID 2282942); settings: HepG2 cis-reporter transcription factor activity, 24 h; actives raise or lower the signal
Sequence of Hepatocyte nuclear factor 3-beta (Homo sapiens) (Q9Y261 whole entry, looked up, the tested form may be a part): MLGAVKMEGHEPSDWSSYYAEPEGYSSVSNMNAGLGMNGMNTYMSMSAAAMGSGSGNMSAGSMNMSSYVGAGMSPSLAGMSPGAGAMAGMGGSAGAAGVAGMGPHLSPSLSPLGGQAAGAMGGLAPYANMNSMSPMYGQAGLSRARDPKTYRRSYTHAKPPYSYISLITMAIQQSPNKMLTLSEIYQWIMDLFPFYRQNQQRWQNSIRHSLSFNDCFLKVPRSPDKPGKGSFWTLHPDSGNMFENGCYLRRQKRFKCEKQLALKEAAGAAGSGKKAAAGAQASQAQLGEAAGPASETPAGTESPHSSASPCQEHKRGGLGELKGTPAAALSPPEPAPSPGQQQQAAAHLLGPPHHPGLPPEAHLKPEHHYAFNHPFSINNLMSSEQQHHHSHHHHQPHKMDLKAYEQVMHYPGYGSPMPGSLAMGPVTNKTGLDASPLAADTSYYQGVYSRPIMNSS
Summary of the method: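 Fluorescence signal of reporter cDNA fragments, separated by capillary electrophoresis, reflects endogenous transcription factor activity in transfected HepG2 after 24 h. Both increases and decreases fitted against DMSO.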

[8] = ATG_FoxO_CIS: Attagene CIS-FACTORIAL HepG2 Assay for human Forkhead box O (FoxO) (AID 2282943); settings: HepG2 Attagene cis-reporter, FoxO element, mRNA; actives raise or lower the signal
Summary of the method: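 Transfected HepG2 reporter cells exposed to test chemical for 24 h; reporter RNA measured by reverse transcription, PCR and fluorescent capillary electrophoresis; curves fitted for increases and decreases against DMSO.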

[9] = ATG_GATA_CIS: Attagene CIS-FACTORIAL HepG2 Assay for human GATA Binding Protein (AID 2282944); settings: HepG2 GATA cis-element reporter, Attagene multiplex mRNA; actives raise or lower the signal
Summary of the method: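 Transient MRTU transfection, HepG2, 24 h compound exposure. Total RNA → oligo(dT) RT → PCR → 6-FAM primer extension → HpaI cut → CE. Bidirectional fit vs DMSO.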

Measured: outcome

CCCCCCCCCCCCN1CCOCC1
inactive: all assays above

Source: PubChem BioAssay (EPA / NIEHS)
